Consider 40 molecules from PubChem BioAssay (NCI).

About 79,000 compounds went through this panel and 15% of them were active in at least one assay; those are over-represented in the sample as a whole. Unmarked numbers belong to inactive results. Activity calls are given as the source filed them. Cut-off read from the data, not from the text of the source: active = growth inhibition above about 70%; inactive = the rest.

One assay in a line: NCI Yeast Anticancer Drug Screen. Data for the cln2 rad14 strain (AID 165).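 Note: 0% = growth equal to vehicle treated cultures.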 The conditions noted are these: S. cerevisiae cln2 rad14 strain, at 50.0 µM, active compounds read high. An outline of the steps: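 Strain: cln2 rad14 yeast, altered in cell cycle control and DNA damage repair. Read-out: growth inhibition vs vehicle.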
For `CNCCC1CCCCCC1`, the growth inhibition is -13.5%.
The same measure, in the same setting: then `CCCCC1(O)CC2CC1C(C)C2(C)C` (stereo not drawn), with 22.1%; and `O=C1C=C(Nc2ccc3ccccc3c2[N+](=O)[O-])c2ccccc2C1=O`, with -16.4%; and `CCN(CC)C(=O)c1ccc(C(C)C)cc1`, with 6.6%.
Still for that read-out and setting: for `CCCCCCCCCCCCSC(=O)CCC(=O)O` the value was -29.9%; for `O=C(O)C(=O)NCc1cnccn1`, -29.6%; for `NC(CCC1CCCCC1)C(=O)O` (stereo not drawn), -3.65%.
The same measure, in the same setting: for `N=c1nc2n(cc1F)C1OC(CO)C(O)C1O2` (stereo not drawn) the value was -37.3%.
On to `CCCCNCCOC(=O)c1ccc(N)cc1`, for which the growth inhibition was 16.4%.
Still for that read-out and setting: for `NC(N)=NC(N)=Nc1c(F)c(F)c(F)c(F)c1F` the value was -14.5%; for `CCO/C=C1\SC(=S)N(CCc2ccc(OC)c(OC)c2)C1=O`, -2.2%.
For the molecule `CCN1C(=O)N(C)C(O)c2c1nc1ccccn1c2=O` (stereo not drawn), the growth inhibition is 3.65%.
As for `CCOC(=O)COS(=O)(=O)C(F)(F)F`, the growth inhibition is 2.95%.
As to `CCN(CC)C(=O)c1c2nc3c(C(=O)N(CC)CC)ccc(C)c3oc-2c(C)c(=O)c1N`, the growth inhibition is 19.9%.
Same read-out and setting: then `CCCCCCCCCCCCCCCCN(C)C(=S)c1ccc(OC)cc1`, with -3.15%; and `O=C(c1ccccc1)c1ccc2cccc3c2c1CC3`, with 20.8%; and `S=c1nc[nH]c2c1ncn2C1CCCC1`, with -14.9%.
Regarding `CN1CCN(Cc2cc(C(C)(C)C)cc(-c3ccccc3)c2O)CC1`, the growth inhibition is 6.45%.
Same read-out and setting: then `CC(=O)OC1OC(COC(=O)c2ccccc2)C(OC(=O)c2ccccc2)C1OC(=O)c1ccccc1` (stereo not drawn), with -33.9%.
On the same count and under the same terms, then `CCCC(CCC)C(=O)O`, with 7.9%; and `O=C(O)CCC1CC1C(=O)c1ccccc1` (stereo not drawn), with -37%; and `O=C1CCCCCCCS(=O)(=O)C1`, with -19.6%.
On the same count and under the same terms, for `CN(C)CC1CCC/C(=C\c2ccc(N(C)C)cc2)C1=O` (stereo not drawn) the value was 12.2%.

A further assay in a line: NCI Yeast Anticancer Drug Screen. Data for the bub3 strain (AID 167). Conditions: S. cerevisiae bub3 mutant strain, at 50.0 µM, active compounds read high. In short, it runs like this:
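Part of a panel of yeast mutants defective in DNA damage repair or cell cycle regulation. Each strain is grown with compound, and inhibition is calculated relative to solvent-treated cultures.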
As for `O=C(O)C(C1=CCCCC1)C1(O)CCCCC1` (stereo not drawn), the growth inhibition is -0.65%.
As for `CCc1c(C)[nH]c(C2=NCCC2)c1C`, the growth inhibition was -13.4%.
Regarding `CC1C(O)C(c2ccccc2)(c2ccccc2)C(C)CN1C` (stereo not drawn), the growth inhibition is -2.6%.
In the case of `CN(C)Cc1ccccc1COC(=O)c1ccccc1`, the growth inhibition is 17.4%.
As to `CCC(=N)C(c1ccccc1)(c1ccccc1)C(C)CN(C)C` (stereo not drawn), the growth inhibition was -9.15%.
The same measure, in the same setting: for `CC(=O)OC1/C=C(\C)C(OC(C)=O)C/C=C(/C)CCC2C(/C=C/C1=O)C2(C)C` (stereo not drawn) the value was 71.2% (active).
Take `COc1cc(COC(=O)Nc2ccccc2F)cc(OC)c1OC`: the growth inhibition was 19.6%.
As to `Cc1ccc(S(=O)(=O)c2ccc(O)c(C)c2)c(O)c1` (tested in a mixture with another compound), the growth inhibition is 33.4%.
As to `Nc1nc(N)c2ccccc2n1`, the growth inhibition is -6.9%.
The same measure, in the same setting: for `COCCOC(=O)c1ccccc1Cl` the value was 7.1%.
As to `COC(=O)/C=C/c1cc(OC)c2c(c1)C(C(=O)OC)C(c1ccc(O)c(OC)c1)O2` (stereo not drawn), the growth inhibition was -23.8%.
On the same count and under the same terms, for `O=c1[nH]c2ccccc2nc1/C=C/n1c(=S)[nH]c2ccccc21` the value was -33.5%; for `COC1(OC)C=NNc2nccn21`, -5.9%; for `CC(C)Nc1nc(N)nc2nc(-c3ccc(Cl)cc3)c(-c3ccc(Cl)cc3)nc12`, 8%.
Still for that read-out and setting: for `CCOC(=O)/C(=C/c1ccc(C(=O)OC)cc1)N(CC)CC` the value was -20.1%.
As for `C=C(CN(C)C)C1(c2ccccc2)CC2(CCCC2)C(=O)O1` (stereo not drawn), the growth inhibition was 11.9%.
For the molecule `CC(C)CCOC(=O)CC(CC(=O)OCCC(C)C)C(=O)OCCC(C)C`, the growth inhibition is -18.1%.
The same measure, in the same setting: then `CNCCC1CCCCCC1`, with 10.9%; and `CCCCC1(O)CC2CC1C(C)C2(C)C` (stereo not drawn), with 16.4%; and `O=C1C=C(Nc2ccc3ccccc3c2[N+](=O)[O-])c2ccccc2C1=O`, with 23.2%.
Same read-out and setting: for `CCN(CC)C(=O)c1ccc(C(C)C)cc1` the value was 18.3%; for `CCCCCCCCCCCCSC(=O)CCC(=O)O`, 1.85%; for `O=C(O)C(=O)NCc1cnccn1`, 11.9%.
Consider `NC(CCC1CCCCC1)C(=O)O` (stereo not drawn), for which the growth inhibition is 22.6%.
Take `N=c1nc2n(cc1F)C1OC(CO)C(O)C1O2` (stereo not drawn): the growth inhibition is -0.1%.
Turning to `CCCCNCCOC(=O)c1ccc(N)cc1`, the growth inhibition is 10.1%.
On the same count and under the same terms, for `NC(N)=NC(N)=Nc1c(F)c(F)c(F)c(F)c1F` the value was -3.6%; for `CCO/C=C1\SC(=S)N(CCc2ccc(OC)c(OC)c2)C1=O`, -5.6%; for `CCN1C(=O)N(C)C(O)c2c1nc1ccccn1c2=O` (stereo not drawn), -15.7%.
With `CCOC(=O)COS(=O)(=O)C(F)(F)F`, the growth inhibition is 3.5%.
Same read-out and setting: for `CCN(CC)C(=O)c1c2nc3c(C(=O)N(CC)CC)ccc(C)c3oc-2c(C)c(=O)c1N` the value was 0.9%.
Consider `CCCCCCCCCCCCCCCCN(C)C(=S)c1ccc(OC)cc1`, for which the growth inhibition is -1%.
Turning to `O=C(c1ccccc1)c1ccc2cccc3c2c1CC3`, the growth inhibition is 51.6%.
Still for that read-out and setting: for `S=c1nc[nH]c2c1ncn2C1CCCC1` the value was -0.3%; for `CN1CCN(Cc2cc(C(C)(C)C)cc(-c3ccccc3)c2O)CC1`, 8%; for `CC(=O)OC1OC(COC(=O)c2ccccc2)C(OC(=O)c2ccccc2)C1OC(=O)c1ccccc1` (stereo not drawn), -0.65%.
On to `CCCC(CCC)C(=O)O`, for which the growth inhibition was -10.8%.
On the same count and under the same terms, then `O=C(O)CCC1CC1C(=O)c1ccccc1` (stereo not drawn), with -28.6%; and `O=C1CCCCCCCS(=O)(=O)C1`, with -4.95%; and `CN(C)CC1CCC/C(=C\c2ccc(N(C)C)cc2)C1=O` (stereo not drawn), with 6.2%.
